# Source: PubChem BioAssay (NCI)
# About 83,000 compounds went through this panel and 20% of them were active in at least one assay; those are over-represented in the sample as a whole.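 Results are percent growth after 48 hours of single-concentration exposure. 100 means growth as in untreated cells, lower positive values show inhibition; negative values down to -100 show cell death.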 A number with no mark means an inactive call. Active and inactive are the calls of the source. The calls were made as follows: active = growth percent below 10; inactive = the rest.
# System: HL-60(TB) leukemia
# Test: NCI-60 one-dose screen, 48 h (100 = growth as untreated, 0 = no growth, -100 = all killed)
# Details: 10 µM unless noted
row,Compound,growth
1,CN(C)S(=O)(=O)n1cnc([C@@H]2[C@@H]3C(=O)OC[C@@H]3C[C@]23N=CN(Cc2ccccc2)C3=O)c1,123%
2,N#Cc1c(N)c(C(=O)c2ccc3c(c2)OCCO3)n2c1CCCC2,-19.2% (active)
3,CC(C)NS(=O)(=O)c1cccc(-c2ccc3c4c(n(CCCN(C)C)c(=O)c3c2)-c2ccccc2C4=O)c1,65.3%
4,CCOC(=O)n1cc(-c2nonc2-c2cn(C(=O)OCC)c3ccc(Br)cc23)c2ccccc21,93.9%
5,NC(=O)CC(NC(=O)COc1ccc(Cl)cc1Cl)C(=O)O (configuration not stated),109%
6,COc1cc(/C=C/C(=O)C(=Cc2ccc(F)c(F)c2)C(=O)/C=C/c2ccc(O)c(OC)c2)ccc1O,16.6%
7,COc1cc(/C=C/c2cc(/C=C/c3ccc(O)c(OC)c3)n(C(=O)Nc3ccc(Cl)cc3)n2)ccc1O,-20.9% (active)
8,N#Cc1ncc(-c2ccc(C(F)(F)F)cc2)c(NC2CCCCCC2)n1,6.7% (active)
9,Cc1ccccc1N1C(=O)c2cc(S(N)(=O)=O)c(Cl)cc2NC1C (configuration not stated),87.9%
10,COc1ccc(/C=C2\COc3ccc(-c4ccccc4)cc3C2=O)c(OC)c1,56.9%
11,CCN(CC)Cc1cc(Nc2ccnc3cc(Cl)ccc23)ccc1O,94.5%
12,CN1CCN(CC(=O)N(C)c2ccc(N=C(c3ccccc3)c3c(O)[nH]c4ccc([N+](=O)[O-])cc34)cc2)CC1,53.5%
13,CCCCOC(=O)Oc1ccc(C(=O)Oc2ccc(OCC)cc2)cc1,109%
14,C[N+](C)(C)CCOC(OCC[N+](C)(C)C)(c1ccccc1)c1ccccc1,110%
15,FC(F)(F)c1ccc(-c2cnc(-n3cc(COCCN4CCCCC4)nn3)nc2NC2CCCCCC2)cc1,-63.1% (active)
16,C=CC(=O)Nc1cccc(-c2nc(SC)nc(NCCc3ccc(OC)c(OC)c3)c2C#N)c1,25.6%
17,COc1ccc2c(c1)/C(=C/c1c(-c3cc(OC)c(OC)c(OC)c3Br)nc3sccn13)C(=O)N2,77.1%
18,CNC(=O)c1cc(Oc2ccc3c(c2)sc2nc(-c4cc(C(F)(F)F)cc(C(F)(F)F)c4)cn23)ccn1,45.7%
19,O=C(/C=C\c1ccc(O)c(O)c1)c1ccccc1O,11.6%

row,Compound,growth
1,O=S(=O)(NCCNc1nccc(-c2c(-c3cccc(O)c3)nc3occn23)n1)c1ccccc1,55.3%
2,CC/C=C/[C@@H]1C=C[C@@H]2CCC[C@H]2[C@@H]1CC[C@H](O)[C@H](C)N,-61.6% (active)
3,COc1cccc(-c2cn3c(ccc4ccccc43)n2)c1,6.28% (active)
4,O=CN1N=C(c2cccc(Nc3ccncc3)c2)CC1c1ccc2c(c1)OCO2 (configuration not stated),85.5%
5,O=S(=O)(Cc1ccccc1)c1ccccc1,96.5%
6,Clc1ccc2nc(CI)c(CI)nc2c1,2.82% (active)
7,COc1cc(/C=C2\C(=O)N(c3c(Cl)cccc3Cl)c3ccccc32)cc(OC)c1OCCCCCCn1c2ccccc2c(=O)c2ccccc21,106%
8,CC(=O)Nc1ccc(NC(C)=O)c2c1C(=O)c1ccccc1C2=O,154%
9,O=C1C[C@H](N2C(=O)c3ccccc3S2(=O)=O)C2CO[C@@H]1O2,106%
10,CC[C@]12C=CCN3CC[C@@]4(c5cc(NC(=O)CCC(=O)O[C@H]6CC[C@H]7[C@@H]8CC[C@H]9CC(=O)CC[C@]9(C)[C@H]8CC[C@]67C)c(OC)cc5N(C)[C@H]4[C@@](O)(C(=O)OC)[C@@H]1OC(C)=O)[C@@H]32,38.6%
11,Cc1c(F)cccc1NC(=O)c1sc2nc3c(cc2c1N)CCCCC3,6.49% (active)
12,CNC(=O)c1ccccc1CC1(O)c2ccccc2Oc2ccccc21,17.8%
13,Cc1nc2cc(-c3nn(C(C)C)c4ncnc(N)c34)ccc2o1,5.12% (active)
14,CCCC(C)c1ccc(OCCCCCCN2CCNCC2)cc1 (configuration not stated),-44.9% (active)
15,O=C1Nc2ccccc2/C1=C/c1cn(C(=O)c2ccc(Cl)cc2)c2ccccc12,150%
16,COc1ccccc1N1CCN(C(=O)c2ccc3nc(NC(=O)c4ccc(NCCc5ccccc5)c([N+](=O)[O-])c4)sc3c2)CC1,94.3%
17,CCCCNCC(=O)Nc1ccc(C(=O)OCC)cc1,86.9%
18,NC(=O)c1cccc(-c2ccccc2N2CCCCC2)c1,95.3%
